Assay [1] can be described thus: rapamycin-like changes in RPL19A-GFP expression – cell-based, S. cerevisiae, multiplex flow cytometry, primary screen (AID 1862; in the data active = percent of DMSO control GFP below about 86%;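 also: lower values mimic rapamycin by blocking the RPL19A rise seen in DMSO cells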). Conditions: S. cerevisiae RPL19A-GFP strain, flow cytometry fluorescence, 3 h; at 10 µM; stronger effect = lower value.
A short description of assay [2]: TOR pathway GLN3 branch reporter MEP2-GFP changes – S. cerevisiae, multiplex flow cytometry, primary screen (AID 1867;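 active = GFP response, as percent of the DMSO control, above the screen-wide mean plus 3 SD, about 139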;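 also: median GFP channel fluorescence of barcode-gated MEP2-GFP cells measured by flow cytometry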). Conditions: S. cerevisiae MEP2-GFP strain, 3 h, at 10 µM, stronger effect = higher value.
Assay [3] is described as follows: TOR pathway RTG branch CIT2 reporter changes – S. cerevisiae, GFP fusion, multiplex flow cytometry, primary screen (AID 1870;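 active = percent response above a set limit, the screen-wide mean plus 3 SD, cut at about 130% in these data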;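 also: barcoded CIT2-GFP strain pooled with four other GFP strains with rapamycin as positive control; median GFP fluorescence per well over plate mean of DMSO wells so 100% = DMSO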). The settings on record: S. cerevisiae CIT2-GFP expression, 3 h, at 10 µM, stronger effect = higher value.
Assay [4] is described as follows: TOR pathway LAP4-GFP level changes – S. cerevisiae, multiplex flow cytometry, primary screen (AID 1873;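 active = GFP signal, as percent of the solvent control, above the screen mean plus 3 SD, about 149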). Conditions: S. cerevisiae LAP4-GFP expression, 3 h, at 10 µM, stronger effect = higher value.
A short description of assay [5]: yeast AGP1-GFP level changes, GLN3 branch – cell-based, multiplex flow cytometry, S. cerevisiae, primary screen (AID 1887;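 active = GFP signal above the screen-wide mean plus 3 SD, that is over about 124.5% of the solvent control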;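 also: AGP1-GFP fusion strain of S. cerevisiae within a five-strain barcoded multiplex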). The settings on record: 3 h, at 10 µM, stronger effect = higher value.
Assay [6] can be described thus: reduced mouse 2C T cell binding to pMHC/ICAM-1 vesicles – MLPCN validation set, flow cytometry, LFA-1/ICAM-1 modulator project, pilot screen (AID 2523;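 active = response below a set limit, under 55% cells CD8-positive and vesicle-bound, and CD8 cells' 90th-percentile brightness under 279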;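 as to vesicle binding response: mean PE anti-B7-1 fluorescence of CD8+ cells relative to row control; 100% = QL9-loaded vesicles with DMSO vehicle in the same plate row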). The settings on record: 2C mouse CD8+ T cells, at 7 µM, stronger effect = lower value; double positive events: measured here: CD8+/vesicle+ event percentage.
The target in assay [7] is Integrin beta-1 (Homo sapiens) + Integrin alpha-4 (Homo sapiens) (UniProt P13612+P05556). The experiment in a line: alpha4beta1 integrin LIBS antibody binding reduction – U937 cells, HUTS-21 mAb, flow cytometry, validation set, VLA-4 allosteric modulator project, pilot screen (AID 2674;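 active = inhibition above 50%, about 3 SD of the validation set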;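 also: antibody binding induced by the VLA-4 ligand LDV present at three times its Kd; 0% = LDV ligand with antibody and no compound and 100% = antibody without LDV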). Conditions: HUTS-21 LIBS mAb binding, at 6.7 µM, stronger effect = higher value.
The nature of assay [8]: calorie-restriction mimetic ROS inhibitors, yeast – validation compound set, pilot screen (AID 2706;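 active = superoxide response below 65% of plate, a cut near 3 SD across the whole screen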;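 also: yeast exposed to compound for one week at 30 degrees C before staining; 100% = mean of all compound wells on the same plate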). Conditions: S. cerevisiae aging, superoxide DHE fluorescence; at 10 µM; stronger effect = lower value.
Assay [9] has as its target Beta-adrenergic receptor kinase 1 (Homo sapiens) (UniProt P25098). Nature of the assay: GRK2 binders displacing RNA aptamer, biochemical, validation, human GRK2, bead flow cytometry (AID 488806;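 active = aptamer binding inhibition above 30%, about 3 SD of noise from non-fluorescent compounds; inactive = inhibition at or below 30%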). Conditions: bead-bound GRK2, FAM-aptamer displacement, at 10 µM, stronger effect = higher value.
Assay [10] concerns the target Beta-2 adrenergic receptor (Homo sapiens) (UniProt P07550). Nature of the assay: agonist-induced loss of surface beta2AR – cell-based, FAP fluorogen, flow cytometry, validation set, pilot screen (AID 504459;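 active = percent response above 42, roughly 3 SD of non-fluorescent test compounds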;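 also: agonist-driven loss of surface beta2AR via internalization measured by FAP dye flow cytometry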). The settings on record: Am2.2-beta2AR cells, at 10 µM, stronger effect = higher value.
Assay [11] concerns the target AP-2 complex subunit beta (Homo sapiens) (UniProt P63010). Nature of the assay: beta-arrestin/AP2 interaction blockers – biochemical, validation set, GST-AP2 beads, flow cytometry, pilot screen (AID 504541;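 active = inhibition above 54%, about 3 SD of non-fluorescent compounds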;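 also: AP2 carries R879A mutation and is captured from E. coli lysate; bead-bound FITC arrestin peptide fluorescence measuring arrestin peptide binding to AP2; 0% = DMSO wells and 100% = excess unlabeled arrestin peptide control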). The settings on record: FITC arrestin peptide, at 10 µM, stronger effect = higher value.
Assay [12] is described as follows: cytosolic pH regulators acting via V-ATPase – S. cerevisiae, pHLuorin, HTS validation (AID 504600; in the data active = response above about 15%;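 also: plate controls were DMSO for no effect and reference compound for full effect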). Conditions: V-ATPase proton transport, at 10 µM, stronger effect = higher value.
For assay [13], the system named is anti-desmoglein-3 scFv antibody binding to human DSG3. The experiment in a line: blockers of pathogenic pemphigus antibody–desmoglein-3 binding – biochemical, validation compound set, bead-based, flow cytometry, pilot screen (AID 588368;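 active = binding below the plate cutoff, the plate median minus 3 SD, with a reading above zero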;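 also: signal is the median channel fluorescence of bead-bound GFP antibody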). The settings on record: Protein G beads, DSG3-Fc, scFv-GFP binding, at 10 µM, stronger effect = lower value.
The test system of assay [14] is Botulinum neurotoxin type F light chain protease (Clostridium botulinum). The experiment in a line: Clostridium botulinum type F light chain protease inhibitors, microsphere substrate cleavage, validation (AID 588459). The settings on record: multiplex microsphere protease substrate cleavage assay, flow cytometry; at 10 µM; stronger effect = higher value.
The target in assay [15] is Botulinum neurotoxin type A (Clostridium botulinum) (UniProt P0DPI0). Nature of the assay: BoNT/A light chain protease inhibitors, biochemical, multiplex microsphere flow cytometry, validation set (AID 588460). Conditions: at 10 µM, stronger effect = higher value.
Assay [16] deals with Lethal factor (Bacillus anthracis) (UniProt P15917). Nature of the assay: Bacillus anthracis lethal factor inhibition, microsphere flow cytometry protease assay, validation at 10 µM (AID 588461). The settings on record: multiplex microsphere protease cleavage assay, stronger effect = higher value.
Assay [17] is described as follows: Nile Red efflux blockade in pump-expressing yeast – validation compound set, multiplex, phenotypic, pilot screen (AID 588506;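 active = efflux inhibition above 0.42, the validation set average plus 4 SD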;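 also: Nile Red retained in cells so higher fluorescence means more efflux inhibition; 0 = negative control wells and 1 = enniatin B 25 µM full block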). The settings on record: S. cerevisiae pump-expressing triplex, Nile Red efflux flow cytometry; at 10 µM; stronger effect = higher value.
Assay [18] addresses ATP-binding cassette sub-family B member 6 (Homo sapiens) (UniProt Q9NP58). Nature of the assay: blockers of ABCB6-driven porphyrin uptake – K562-ABCB6 cells, flow cytometry, validation set, pilot screen (AID 588550;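 active = inhibition above the screen-wide mean plus 3 SD, about 51%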;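 also: 0% = DMSO wells and 100% = benzethonium chloride 70 µM positive control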). The settings on record: K562-ABCB6 porphyrin accumulation, 1 h, at 10 µM, stronger effect = higher value.
Assay [19] in a line: AML differentiation inducers, ER-HoxA9 marrow cells – cell-based, GFP/MAC1 double positive, flow cytometry, validation set, primary screen (AID 588685;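 active = differentiation response of at least 50%, scaled between solvent and reference control, from cells with both markers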;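 also: compound exposure lasts four days before antibody staining and flow analysis; 0% = DMSO wells and 100% = 5 µM fulvestrant positive control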). Conditions: stronger effect = higher value.

The values that follow come from PubChem BioAssay.

Molecules are shown by their SMILES. Records with an inconclusive call do not appear. Active and inactive are the calls of the source. Unless noted, no rule for the calls is given here.

Chain of ATP-binding cassette sub-family B member 6 (Homo sapiens) (Q9NP58 whole entry, looked up): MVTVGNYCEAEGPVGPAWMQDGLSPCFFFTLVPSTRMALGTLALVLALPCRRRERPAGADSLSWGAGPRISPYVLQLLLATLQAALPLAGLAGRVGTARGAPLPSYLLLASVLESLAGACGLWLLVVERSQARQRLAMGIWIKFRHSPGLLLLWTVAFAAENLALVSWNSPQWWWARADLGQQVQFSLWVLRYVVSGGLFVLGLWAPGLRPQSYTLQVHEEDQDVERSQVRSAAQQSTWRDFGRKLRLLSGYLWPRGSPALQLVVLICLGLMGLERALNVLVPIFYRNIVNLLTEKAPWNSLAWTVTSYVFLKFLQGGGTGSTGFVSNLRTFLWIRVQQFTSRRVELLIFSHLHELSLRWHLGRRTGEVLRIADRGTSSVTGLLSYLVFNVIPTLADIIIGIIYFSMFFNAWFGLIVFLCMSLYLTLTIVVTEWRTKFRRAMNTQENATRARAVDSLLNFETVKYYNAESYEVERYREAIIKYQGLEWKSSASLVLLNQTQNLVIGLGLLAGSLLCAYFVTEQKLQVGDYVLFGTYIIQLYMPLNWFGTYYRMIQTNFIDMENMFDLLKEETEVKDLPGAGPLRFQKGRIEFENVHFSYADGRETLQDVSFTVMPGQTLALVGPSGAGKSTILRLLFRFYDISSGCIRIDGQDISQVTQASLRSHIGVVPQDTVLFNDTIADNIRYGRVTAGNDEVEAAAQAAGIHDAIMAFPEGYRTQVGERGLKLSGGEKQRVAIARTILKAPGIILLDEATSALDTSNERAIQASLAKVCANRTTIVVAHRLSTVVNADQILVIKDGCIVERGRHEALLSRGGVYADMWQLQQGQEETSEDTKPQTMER
Chain of AP-2 complex subunit beta (Homo sapiens) (P63010 whole entry, looked up, one chain of several): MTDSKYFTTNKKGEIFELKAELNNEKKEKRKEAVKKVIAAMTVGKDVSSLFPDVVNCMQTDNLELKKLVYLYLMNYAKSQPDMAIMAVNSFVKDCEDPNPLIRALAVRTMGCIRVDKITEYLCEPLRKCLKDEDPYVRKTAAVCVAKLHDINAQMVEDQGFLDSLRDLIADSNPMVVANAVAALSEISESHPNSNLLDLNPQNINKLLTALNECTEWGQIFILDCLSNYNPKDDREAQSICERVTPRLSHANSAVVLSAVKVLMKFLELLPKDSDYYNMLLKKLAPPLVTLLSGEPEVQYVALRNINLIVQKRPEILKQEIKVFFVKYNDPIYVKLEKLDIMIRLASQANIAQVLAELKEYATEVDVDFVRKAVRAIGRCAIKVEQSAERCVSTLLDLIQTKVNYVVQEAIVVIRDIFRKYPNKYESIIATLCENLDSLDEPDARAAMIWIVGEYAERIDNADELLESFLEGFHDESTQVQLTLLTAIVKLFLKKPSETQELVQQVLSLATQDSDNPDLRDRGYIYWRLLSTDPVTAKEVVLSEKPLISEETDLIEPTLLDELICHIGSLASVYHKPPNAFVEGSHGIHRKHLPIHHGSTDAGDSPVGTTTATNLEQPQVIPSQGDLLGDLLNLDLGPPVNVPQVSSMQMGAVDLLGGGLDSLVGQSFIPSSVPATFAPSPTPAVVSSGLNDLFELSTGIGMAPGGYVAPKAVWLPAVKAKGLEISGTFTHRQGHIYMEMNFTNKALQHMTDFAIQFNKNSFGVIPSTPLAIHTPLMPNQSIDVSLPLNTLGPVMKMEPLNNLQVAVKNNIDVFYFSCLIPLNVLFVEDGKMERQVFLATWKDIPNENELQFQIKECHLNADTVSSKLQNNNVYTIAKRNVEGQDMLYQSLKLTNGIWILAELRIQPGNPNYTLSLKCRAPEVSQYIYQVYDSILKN
Chain of Botulinum neurotoxin type A (Clostridium botulinum) (P0DPI0 whole entry, looked up): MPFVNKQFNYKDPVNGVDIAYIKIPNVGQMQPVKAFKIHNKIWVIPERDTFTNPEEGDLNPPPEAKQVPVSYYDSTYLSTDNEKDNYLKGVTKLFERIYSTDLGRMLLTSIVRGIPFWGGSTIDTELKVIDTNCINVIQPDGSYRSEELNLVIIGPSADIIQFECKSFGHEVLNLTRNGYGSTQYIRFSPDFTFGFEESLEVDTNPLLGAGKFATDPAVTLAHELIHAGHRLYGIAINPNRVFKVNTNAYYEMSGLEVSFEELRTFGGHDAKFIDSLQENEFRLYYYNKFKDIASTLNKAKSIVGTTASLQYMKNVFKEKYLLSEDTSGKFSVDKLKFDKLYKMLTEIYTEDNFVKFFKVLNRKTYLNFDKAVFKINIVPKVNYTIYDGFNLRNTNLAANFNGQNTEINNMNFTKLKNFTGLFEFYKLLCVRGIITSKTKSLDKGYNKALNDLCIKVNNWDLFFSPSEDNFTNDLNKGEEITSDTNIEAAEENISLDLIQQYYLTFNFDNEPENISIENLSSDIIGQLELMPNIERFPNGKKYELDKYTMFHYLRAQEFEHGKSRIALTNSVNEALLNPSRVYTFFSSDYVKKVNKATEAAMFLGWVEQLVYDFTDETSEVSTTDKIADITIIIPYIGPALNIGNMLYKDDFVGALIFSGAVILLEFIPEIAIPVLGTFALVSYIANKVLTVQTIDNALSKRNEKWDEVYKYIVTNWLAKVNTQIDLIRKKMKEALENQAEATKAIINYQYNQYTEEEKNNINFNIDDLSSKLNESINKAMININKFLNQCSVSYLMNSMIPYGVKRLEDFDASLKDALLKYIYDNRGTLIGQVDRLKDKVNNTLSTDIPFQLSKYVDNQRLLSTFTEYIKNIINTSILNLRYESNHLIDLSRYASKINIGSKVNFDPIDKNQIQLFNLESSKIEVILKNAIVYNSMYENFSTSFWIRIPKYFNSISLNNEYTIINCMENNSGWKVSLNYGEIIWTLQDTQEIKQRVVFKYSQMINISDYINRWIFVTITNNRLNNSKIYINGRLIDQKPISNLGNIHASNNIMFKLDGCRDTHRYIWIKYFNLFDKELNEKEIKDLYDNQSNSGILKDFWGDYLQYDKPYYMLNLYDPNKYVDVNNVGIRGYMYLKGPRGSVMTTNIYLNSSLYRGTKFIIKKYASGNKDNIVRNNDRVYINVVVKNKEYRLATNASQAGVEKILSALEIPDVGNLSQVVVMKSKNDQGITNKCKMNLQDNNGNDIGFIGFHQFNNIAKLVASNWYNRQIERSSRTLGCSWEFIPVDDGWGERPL
Chain of Beta-2 adrenergic receptor (Homo sapiens) (P07550 whole entry, looked up): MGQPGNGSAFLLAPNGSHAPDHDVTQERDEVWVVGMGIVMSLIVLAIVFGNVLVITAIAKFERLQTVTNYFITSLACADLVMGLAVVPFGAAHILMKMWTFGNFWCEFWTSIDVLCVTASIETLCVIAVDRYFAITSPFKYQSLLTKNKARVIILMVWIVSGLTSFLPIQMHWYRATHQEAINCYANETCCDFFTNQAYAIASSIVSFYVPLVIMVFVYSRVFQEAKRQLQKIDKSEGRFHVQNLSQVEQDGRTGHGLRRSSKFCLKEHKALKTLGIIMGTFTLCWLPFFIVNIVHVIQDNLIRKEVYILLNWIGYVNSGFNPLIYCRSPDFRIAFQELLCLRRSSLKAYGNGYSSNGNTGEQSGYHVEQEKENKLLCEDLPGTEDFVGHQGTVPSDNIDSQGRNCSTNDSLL
Chain of Lethal factor (Bacillus anthracis) (P15917 whole entry, looked up): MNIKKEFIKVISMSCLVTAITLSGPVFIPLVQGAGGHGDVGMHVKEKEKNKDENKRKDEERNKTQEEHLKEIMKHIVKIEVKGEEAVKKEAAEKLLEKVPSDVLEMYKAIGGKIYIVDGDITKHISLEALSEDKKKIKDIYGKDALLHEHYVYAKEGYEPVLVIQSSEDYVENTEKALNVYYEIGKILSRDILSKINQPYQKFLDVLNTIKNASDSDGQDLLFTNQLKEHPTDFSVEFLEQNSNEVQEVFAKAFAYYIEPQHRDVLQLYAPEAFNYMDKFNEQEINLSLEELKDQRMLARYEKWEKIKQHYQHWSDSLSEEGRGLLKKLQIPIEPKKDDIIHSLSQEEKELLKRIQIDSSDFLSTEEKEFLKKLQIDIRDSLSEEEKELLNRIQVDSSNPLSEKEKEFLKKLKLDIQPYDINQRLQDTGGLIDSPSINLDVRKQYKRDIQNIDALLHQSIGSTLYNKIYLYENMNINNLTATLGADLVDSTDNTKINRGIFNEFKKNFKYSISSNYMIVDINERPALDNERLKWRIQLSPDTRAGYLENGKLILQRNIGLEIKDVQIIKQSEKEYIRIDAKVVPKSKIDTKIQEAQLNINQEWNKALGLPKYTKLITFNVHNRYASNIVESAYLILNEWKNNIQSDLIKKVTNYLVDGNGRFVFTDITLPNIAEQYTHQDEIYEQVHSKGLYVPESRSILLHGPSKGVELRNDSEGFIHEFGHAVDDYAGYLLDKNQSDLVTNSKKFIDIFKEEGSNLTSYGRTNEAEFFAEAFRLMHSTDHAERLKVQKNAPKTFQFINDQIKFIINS
Chain of Beta-adrenergic receptor kinase 1 (Homo sapiens) (P25098 whole entry, looked up): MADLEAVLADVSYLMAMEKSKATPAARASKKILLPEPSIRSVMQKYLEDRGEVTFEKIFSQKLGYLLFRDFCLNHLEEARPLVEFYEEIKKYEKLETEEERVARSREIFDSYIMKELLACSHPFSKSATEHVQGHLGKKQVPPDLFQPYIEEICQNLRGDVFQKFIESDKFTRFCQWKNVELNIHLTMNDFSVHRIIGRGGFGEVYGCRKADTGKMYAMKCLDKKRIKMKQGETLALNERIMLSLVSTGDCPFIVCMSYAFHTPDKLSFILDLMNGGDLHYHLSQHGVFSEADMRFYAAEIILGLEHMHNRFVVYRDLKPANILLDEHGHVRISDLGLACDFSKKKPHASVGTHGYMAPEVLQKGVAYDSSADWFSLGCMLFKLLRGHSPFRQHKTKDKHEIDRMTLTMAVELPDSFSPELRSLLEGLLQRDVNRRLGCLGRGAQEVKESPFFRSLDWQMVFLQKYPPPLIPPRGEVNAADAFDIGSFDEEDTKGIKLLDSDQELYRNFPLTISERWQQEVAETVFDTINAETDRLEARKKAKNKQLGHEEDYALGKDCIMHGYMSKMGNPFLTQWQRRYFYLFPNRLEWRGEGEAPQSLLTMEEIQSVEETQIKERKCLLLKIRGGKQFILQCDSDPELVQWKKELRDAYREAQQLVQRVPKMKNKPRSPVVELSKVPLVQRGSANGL

As for `C[C@H]1CCCC(=O)CCC/C=C/c2cc(O)cc(O)c2C(=O)O1`, the percent of DMSO control GFP in assay [1] was 102% (inactive). For the same compound, the GFP response vs DMSO was 104% (inactive) in assay [2] and 96.5% (inactive) in assay [4]. The percent response of DMSO control in [3] was 96% (inactive). The GFP response, % of DMSO in assay [5] is 98.3% (inactive). In [6], this compound registered a double positive events of 57.4%. Also, the vesicle binding response in [6] is 138% (inactive). The inhibition in assay [7] is -0.31% (inactive); in [11], -2.22% (inactive); in assay [14], 5.6% (inactive); in assay [15], 0.5% (inactive); in [16] it was 0.4% (inactive); in assay [18], 3% (inactive). Also, the superoxide response (% of plate) in [8] is 102% (inactive). Moreover, the aptamer binding inhibition in assay [9] was 3% (inactive). Further, the values for the response in assay [10] and in [12] were 2.24% (inactive) and 0.54% (inactive), respectively. Further, in assay [13], the binding (% of control) is 99% (inactive). Moreover, the efflux inhibition (fraction of control) in assay [17] was -0.09 (inactive). Further, the differentiation response in assay [19] is -5.68% (inactive).

For the compound `OC(c1ccccc1)(c1ccccc1)C1CCNCC1`, in assay [1], the percent of DMSO control GFP is 99.4% (inactive). For the same compound, the GFP response vs DMSO in [2] is 110% (inactive); in [4], 85.3% (inactive). The percent response of DMSO control in assay [3] was 104% (inactive). The GFP response, % of DMSO in [5] was 103% (inactive). Also, in [6], the double positive events came to 73.3%. In addition, the vesicle binding response in assay [6] was 322% (inactive). Further, the inhibition in assay [7] is -5.18% (inactive); in assay [11], 2.73% (inactive); in assay [14], 4.1% (inactive); in assay [15] it was 1.1% (inactive); in assay [16], 4.1% (inactive); in assay [18] it was 12% (inactive). Besides, the superoxide response (% of plate) in [8] is 94.6% (inactive). In addition, in [9], the aptamer binding inhibition was 12% (inactive). The response in assay [10] was 6.3% (inactive); in assay [12], 10.3% (inactive). Besides, the binding (% of control) in [13] is 106% (inactive). Besides, in assay [17], the efflux inhibition (fraction of control) was 0.05 (inactive). The differentiation response in assay [19] was 2.46% (inactive).

Turning to `C[N+](C)(C)Cc1ccccc1`, the percent of DMSO control GFP in assay [1] is 103% (inactive). In addition, the GFP response vs DMSO in assay [2] was 105% (inactive); in assay [4], 109% (inactive). Further, the percent response of DMSO control in assay [3] is 106% (inactive). Further, in assay [5], the GFP response, % of DMSO was 110% (inactive). This compound also came in with a double positive events in assay [6] of 64.9%. Also, the vesicle binding response in [6] is 147% (inactive). The inhibition is -14.5% (inactive) in [7]; 3.88% (inactive) in [11]; 1.5% (inactive) in [14]; 0.6% (inactive) in assay [15]; 4.6% (inactive) in assay [16]; 1% (inactive) in assay [18]. Further, the superoxide response (% of plate) in assay [8] was 89.2% (inactive). The aptamer binding inhibition in assay [9] was -1% (inactive). In addition, the figures for the response in assay [10] and in assay [12] were -3.98% (inactive) and -0.83% (inactive), respectively. Also, the binding (% of control) in assay [13] was 103% (inactive). Besides, in assay [17], the efflux inhibition (fraction of control) was 0.245 (inactive). Further, the differentiation response in assay [19] is -14.8% (inactive).
